Laboratory results: the supplement of paper PMC11732987, “Enantioselective OTUD7B fragment discovery through chemoproteomics screening and high-throughput optimisation” (Communications Chemistry, 2025)

Legend:
Assay in all cases: log2 ratio of Biotin-Ahx-Ub-VS probe labelling (compound/DMSO); higher = less target engagement, active = hit call of the paper (q ≤ 0.05, log2 ratio ≤ -1)
Conditions in all cases: treatment time: 3 h
[1] = compound: CN(Cc1cccc(Br)c1)C(=O)CCl
Summary of the method: (§1)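 Compound at 50 or 200 µM, or DMSO, was applied for 3 h in triplicate to HEK293T lysate (495 µg per sample, Tris/CHAPS/IGEPAL buffer with protease inhibitors), after which Biotin-Ahx-Ub-VS was added at 0.5 µM final for 1 h. The labelled DUBs were pulled down with NeutrAvidin, digested with LysC and trypsin, and run by diaPASEF LC-MS/MS. Ratios are averaged base-two logs of compound over DMSO from median-normalised label-free quantities by unpaired t-test, counting only proteins with at least 2 unique peptides.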

[2] = compound: CN(Cc1cccc(OCc2ccccc2C)c1)C(=O)CCl
Summary of the method: as §1

[3] = compound: CN(Cc1ccccc1)C(=O)CCl
Summary of the method: as §1

[4] = compound: COc1ccc(CN(C)C(=O)CCl)cc1
Summary of the method: as §1

[5] = compound: COc1cccc(CN(CCCc2ccccc2)C(=O)CCl)c1
Summary of the method: as §1

[6] = compound: ClCC(=O)N1CCc2cc(Cl)c(Cl)cc2C1
Summary of the method: as §1

[7] = compound: ClCC(=O)N1CCc2nc(ncc2C1)-c1ccccc1
Summary of the method: as §1

[8] = compound: ClCC(=O)N1CCc2nocc2C1
Summary of the method: as §1

[9] = compound: ClCC(=O)N1CCc2scc(Br)c2C1
Summary of the method: as §1

[10] = compound: ClCC(=O)NC(C1CCCC1)c1cccs1
Summary of the method: as §1

Measured: log2 ratio of Biotin-Ahx-Ub-VS probe labelling

UCHL1 (UniProt P09936)
Chain of UniProt P09936 (P09936 whole entry, looked up): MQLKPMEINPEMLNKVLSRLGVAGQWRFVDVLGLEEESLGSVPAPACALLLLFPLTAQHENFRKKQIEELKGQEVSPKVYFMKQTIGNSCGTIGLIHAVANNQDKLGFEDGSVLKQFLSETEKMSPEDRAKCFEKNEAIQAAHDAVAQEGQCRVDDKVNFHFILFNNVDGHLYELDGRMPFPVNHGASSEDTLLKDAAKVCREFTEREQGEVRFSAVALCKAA
inactive: [1]; compound concentration: 50uM -0.0723 | [1]; compound concentration: 200uM 0.424 | [2]; compound concentration: 50uM -0.437 | [2]; compound concentration: 200uM -0.268 | [3]; compound concentration: 50uM -0.373 | [3]; compound concentration: 200uM -0.192 | [4]; compound concentration: 50uM -0.293 | [4]; compound concentration: 200uM 0.0271 | [5]; compound concentration: 50uM 0.0165 | [5]; compound concentration: 200uM 0.0676 | [6]; compound concentration: 50uM 0.153 | [6]; compound concentration: 200uM -0.0523 | [7]; compound concentration: 50uM 0.109 | [7]; compound concentration: 200uM -0.0372 | [8]; compound concentration: 50uM -0.379 | [8]; compound concentration: 200uM -0.3 | [9]; compound concentration: 50uM -0.0189 | [9]; compound concentration: 200uM -0.0895 | [10]; compound concentration: 50uM -0.0993 | [10]; compound concentration: 200uM -0.00199

YOD1 (UniProt Q5VVQ6)
Chain of UniProt Q5VVQ6 (Q5VVQ6 whole entry): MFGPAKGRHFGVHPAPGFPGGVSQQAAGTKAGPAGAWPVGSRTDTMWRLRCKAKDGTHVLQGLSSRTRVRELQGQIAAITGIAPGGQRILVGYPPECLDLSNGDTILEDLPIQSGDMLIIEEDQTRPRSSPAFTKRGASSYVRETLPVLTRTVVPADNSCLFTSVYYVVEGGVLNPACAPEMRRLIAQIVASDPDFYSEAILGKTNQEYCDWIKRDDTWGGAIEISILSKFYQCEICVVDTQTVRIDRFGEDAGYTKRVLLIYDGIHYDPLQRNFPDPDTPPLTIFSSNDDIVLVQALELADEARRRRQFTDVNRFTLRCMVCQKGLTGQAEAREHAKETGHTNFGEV
inactive: [1]; compound concentration: 50uM -0.152 | [1]; compound concentration: 200uM 0.742 | [2]; compound concentration: 50uM -0.555 | [2]; compound concentration: 200uM -0.132 | [3]; compound concentration: 50uM -0.391 | [3]; compound concentration: 200uM -0.259 | [4]; compound concentration: 50uM -0.465 | [4]; compound concentration: 200uM -0.288 | [5]; compound concentration: 50uM -0.0608 | [5]; compound concentration: 200uM 0.000762 | [6]; compound concentration: 50uM 0.356 | [6]; compound concentration: 200uM -0.373 | [7]; compound concentration: 50uM 0.102 | [7]; compound concentration: 200uM 0.0411 | [8]; compound concentration: 50uM -0.0213 | [8]; compound concentration: 200uM -0.416 | [9]; compound concentration: 50uM 0.039 | [9]; compound concentration: 200uM -0.482 | [10]; compound concentration: 50uM -0.11 | [10]; compound concentration: 200uM 0.00107

USP42 (UniProt Q9H9J4)
Chain of UniProt Q9H9J4 (Q9H9J4 whole entry): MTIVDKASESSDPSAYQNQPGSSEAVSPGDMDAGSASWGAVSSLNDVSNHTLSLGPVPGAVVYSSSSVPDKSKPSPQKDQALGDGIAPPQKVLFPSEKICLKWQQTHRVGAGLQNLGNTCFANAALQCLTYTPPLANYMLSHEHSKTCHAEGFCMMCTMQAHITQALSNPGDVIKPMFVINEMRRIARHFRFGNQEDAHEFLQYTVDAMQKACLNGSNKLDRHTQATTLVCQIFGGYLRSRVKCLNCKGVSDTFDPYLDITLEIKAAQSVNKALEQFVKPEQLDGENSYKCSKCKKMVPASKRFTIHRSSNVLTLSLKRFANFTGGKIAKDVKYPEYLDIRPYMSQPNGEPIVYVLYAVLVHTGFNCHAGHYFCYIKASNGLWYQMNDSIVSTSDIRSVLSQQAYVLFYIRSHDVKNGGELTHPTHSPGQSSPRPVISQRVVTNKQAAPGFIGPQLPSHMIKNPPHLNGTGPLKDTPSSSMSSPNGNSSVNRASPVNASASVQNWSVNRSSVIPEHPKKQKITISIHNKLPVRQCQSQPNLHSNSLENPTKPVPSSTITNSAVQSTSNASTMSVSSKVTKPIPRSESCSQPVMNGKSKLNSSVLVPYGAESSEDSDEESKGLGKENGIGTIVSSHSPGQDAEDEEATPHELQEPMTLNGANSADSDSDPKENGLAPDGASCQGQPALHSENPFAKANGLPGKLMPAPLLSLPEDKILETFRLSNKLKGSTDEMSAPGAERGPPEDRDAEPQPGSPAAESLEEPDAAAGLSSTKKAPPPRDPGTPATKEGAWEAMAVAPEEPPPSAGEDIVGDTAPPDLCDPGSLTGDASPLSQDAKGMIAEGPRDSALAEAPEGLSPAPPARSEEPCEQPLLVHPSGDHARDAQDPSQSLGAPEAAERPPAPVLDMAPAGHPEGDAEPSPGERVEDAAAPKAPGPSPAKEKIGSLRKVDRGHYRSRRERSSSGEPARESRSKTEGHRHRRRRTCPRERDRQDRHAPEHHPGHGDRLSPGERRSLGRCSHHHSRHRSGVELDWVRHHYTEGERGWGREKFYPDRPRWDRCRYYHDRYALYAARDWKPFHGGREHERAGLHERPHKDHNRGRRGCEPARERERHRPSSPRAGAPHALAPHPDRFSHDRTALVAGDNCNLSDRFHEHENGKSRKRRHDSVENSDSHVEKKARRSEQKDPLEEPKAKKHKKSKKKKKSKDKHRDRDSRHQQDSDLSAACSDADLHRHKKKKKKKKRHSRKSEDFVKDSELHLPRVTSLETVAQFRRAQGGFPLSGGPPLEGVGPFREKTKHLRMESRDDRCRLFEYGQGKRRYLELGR
inactive: [1]; compound concentration: 50uM 0.0496 | [1]; compound concentration: 200uM 0.397 | [2]; compound concentration: 50uM 0.101 | [2]; compound concentration: 200uM 0.171 | [3]; compound concentration: 50uM -0.0195 | [3]; compound concentration: 200uM 0.165 | [4]; compound concentration: 50uM -0.0749 | [4]; compound concentration: 200uM 0.205 | [5]; compound concentration: 50uM 0.0537 | [5]; compound concentration: 200uM 0.284 | [6]; compound concentration: 50uM 0.0405 | [6]; compound concentration: 200uM 0.669 | [7]; compound concentration: 50uM -0.0528 | [7]; compound concentration: 200uM 0.104 | [8]; compound concentration: 50uM 0.0476 | [8]; compound concentration: 200uM 0.187 | [9]; compound concentration: 50uM 0.182 | [9]; compound concentration: 200uM 0.44 | [10]; compound concentration: 50uM -0.428 | [10]; compound concentration: 200uM 0.159

VCPIP1 (UniProt Q96JH7)
active: [2]; compound concentration: 200uM -1.2 | [5]; compound concentration: 200uM -1.11
inactive: [1]; compound concentration: 50uM -0.446 | [1]; compound concentration: 200uM -0.887 | [2]; compound concentration: 50uM -0.755 | [3]; compound concentration: 50uM -0.563 | [3]; compound concentration: 200uM -0.709 | [4]; compound concentration: 50uM -0.548 | [4]; compound concentration: 200uM -0.854 | [5]; compound concentration: 50uM -0.299 | [6]; compound concentration: 50uM -0.374 | [6]; compound concentration: 200uM -0.407 | [7]; compound concentration: 50uM -0.105 | [7]; compound concentration: 200uM -0.284 | [8]; compound concentration: 50uM -0.319 | [8]; compound concentration: 200uM -0.484 | [9]; compound concentration: 50uM -0.213 | [9]; compound concentration: 200uM -0.677 | [10]; compound concentration: 50uM -0.515 | [10]; compound concentration: 200uM -0.426

OTUD4 (UniProt Q01804)
Chain of UniProt Q01804 (Q01804 whole entry): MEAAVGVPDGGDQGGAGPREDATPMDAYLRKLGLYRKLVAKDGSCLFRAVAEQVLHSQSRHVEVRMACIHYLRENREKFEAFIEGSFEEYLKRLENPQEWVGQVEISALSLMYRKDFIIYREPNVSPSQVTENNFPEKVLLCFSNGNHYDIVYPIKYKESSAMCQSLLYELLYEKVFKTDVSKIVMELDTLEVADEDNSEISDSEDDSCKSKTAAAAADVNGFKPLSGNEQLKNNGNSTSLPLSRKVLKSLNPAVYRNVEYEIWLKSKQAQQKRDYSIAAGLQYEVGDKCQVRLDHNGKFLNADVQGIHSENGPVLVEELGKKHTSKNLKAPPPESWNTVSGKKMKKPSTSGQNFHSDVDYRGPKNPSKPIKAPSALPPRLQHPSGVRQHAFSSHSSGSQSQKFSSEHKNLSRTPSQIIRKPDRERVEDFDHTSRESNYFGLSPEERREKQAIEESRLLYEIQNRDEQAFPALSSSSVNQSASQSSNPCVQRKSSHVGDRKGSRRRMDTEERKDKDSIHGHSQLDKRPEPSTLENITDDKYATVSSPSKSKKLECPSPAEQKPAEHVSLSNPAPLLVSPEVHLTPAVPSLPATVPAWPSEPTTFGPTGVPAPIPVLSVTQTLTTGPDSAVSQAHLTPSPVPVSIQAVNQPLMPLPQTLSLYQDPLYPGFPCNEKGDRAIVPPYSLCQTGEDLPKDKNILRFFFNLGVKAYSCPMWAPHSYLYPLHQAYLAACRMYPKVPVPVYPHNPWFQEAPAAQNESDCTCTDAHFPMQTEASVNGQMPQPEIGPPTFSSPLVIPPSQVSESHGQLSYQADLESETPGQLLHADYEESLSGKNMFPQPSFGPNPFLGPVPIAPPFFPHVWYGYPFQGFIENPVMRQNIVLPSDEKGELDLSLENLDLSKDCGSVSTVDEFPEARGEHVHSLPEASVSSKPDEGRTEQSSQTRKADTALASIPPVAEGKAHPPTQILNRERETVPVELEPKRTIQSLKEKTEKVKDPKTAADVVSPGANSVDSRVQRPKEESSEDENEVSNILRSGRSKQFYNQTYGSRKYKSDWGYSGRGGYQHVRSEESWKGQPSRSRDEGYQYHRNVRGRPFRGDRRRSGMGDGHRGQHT
inactive: [1]; compound concentration: 50uM -0.0958 | [1]; compound concentration: 200uM -0.146 | [2]; compound concentration: 50uM -0.447 | [2]; compound concentration: 200uM -0.51 | [3]; compound concentration: 50uM -0.294 | [3]; compound concentration: 200uM -0.346 | [4]; compound concentration: 50uM -0.216 | [4]; compound concentration: 200uM -0.205 | [5]; compound concentration: 50uM -0.174 | [5]; compound concentration: 200uM -0.415 | [6]; compound concentration: 50uM 0.000974 | [6]; compound concentration: 200uM -0.823 | [7]; compound concentration: 50uM 0.0593 | [7]; compound concentration: 200uM -0.446 | [8]; compound concentration: 50uM -0.424 | [8]; compound concentration: 200uM -0.874 | [9]; compound concentration: 50uM -0.0278 | [9]; compound concentration: 200uM -0.809 | [10]; compound concentration: 50uM -0.284 | [10]; compound concentration: 200uM -0.721

UniProt Q5T2D3
Chain of UniProt Q5T2D3 (Q5T2D3 whole entry): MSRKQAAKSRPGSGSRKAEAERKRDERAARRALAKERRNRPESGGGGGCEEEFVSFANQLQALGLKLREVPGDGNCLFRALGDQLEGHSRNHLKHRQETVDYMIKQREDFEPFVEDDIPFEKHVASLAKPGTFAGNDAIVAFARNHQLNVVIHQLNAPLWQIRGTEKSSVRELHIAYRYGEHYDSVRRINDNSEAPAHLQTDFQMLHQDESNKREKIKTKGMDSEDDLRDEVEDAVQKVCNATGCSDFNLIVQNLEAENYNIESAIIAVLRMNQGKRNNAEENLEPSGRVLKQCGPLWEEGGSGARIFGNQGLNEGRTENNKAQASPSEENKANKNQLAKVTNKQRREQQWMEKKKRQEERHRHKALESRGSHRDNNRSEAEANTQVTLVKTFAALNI
inactive: [1]; compound concentration: 50uM 0.00241 | [1]; compound concentration: 200uM -0.212 | [2]; compound concentration: 50uM -0.549 | [2]; compound concentration: 200uM -0.332 | [3]; compound concentration: 50uM -0.381 | [3]; compound concentration: 200uM -0.198 | [4]; compound concentration: 50uM -0.229 | [4]; compound concentration: 200uM 0.0599 | [5]; compound concentration: 50uM -0.157 | [5]; compound concentration: 200uM -0.202 | [6]; compound concentration: 50uM 0.0943 | [6]; compound concentration: 200uM -0.112 | [7]; compound concentration: 50uM 0.0194 | [7]; compound concentration: 200uM -0.186 | [8]; compound concentration: 50uM -0.173 | [8]; compound concentration: 200uM -0.329 | [9]; compound concentration: 50uM -0.0373 | [9]; compound concentration: 200uM 0.0195 | [10]; compound concentration: 50uM -0.0592 | [10]; compound concentration: 200uM -0.12

UniProt Q70EL2
Chain of UniProt Q70EL2 (Q70EL2 whole entry): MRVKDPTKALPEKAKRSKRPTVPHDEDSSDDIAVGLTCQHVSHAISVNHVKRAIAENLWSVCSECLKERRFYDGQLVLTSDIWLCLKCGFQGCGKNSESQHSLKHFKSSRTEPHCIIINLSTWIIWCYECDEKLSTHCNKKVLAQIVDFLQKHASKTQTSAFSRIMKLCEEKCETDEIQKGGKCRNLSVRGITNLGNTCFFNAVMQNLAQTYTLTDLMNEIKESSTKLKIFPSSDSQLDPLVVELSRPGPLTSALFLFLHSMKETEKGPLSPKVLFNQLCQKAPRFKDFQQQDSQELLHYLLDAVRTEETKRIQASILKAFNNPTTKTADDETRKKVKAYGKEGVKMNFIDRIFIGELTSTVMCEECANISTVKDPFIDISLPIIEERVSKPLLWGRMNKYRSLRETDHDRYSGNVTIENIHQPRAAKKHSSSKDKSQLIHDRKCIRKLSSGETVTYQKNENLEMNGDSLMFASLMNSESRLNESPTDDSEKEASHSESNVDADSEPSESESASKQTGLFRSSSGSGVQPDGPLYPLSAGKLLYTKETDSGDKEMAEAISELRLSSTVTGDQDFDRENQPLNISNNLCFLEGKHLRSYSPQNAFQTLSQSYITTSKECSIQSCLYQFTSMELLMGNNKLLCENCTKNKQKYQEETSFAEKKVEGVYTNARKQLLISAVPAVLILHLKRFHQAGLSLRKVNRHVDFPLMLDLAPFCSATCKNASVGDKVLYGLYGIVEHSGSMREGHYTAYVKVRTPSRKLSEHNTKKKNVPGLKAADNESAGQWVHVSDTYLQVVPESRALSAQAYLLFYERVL
inactive: [1]; compound concentration: 50uM -0.228 | [1]; compound concentration: 200uM -0.814 | [2]; compound concentration: 50uM -0.959 | [2]; compound concentration: 200uM -0.772 | [3]; compound concentration: 50uM -0.191 | [3]; compound concentration: 200uM -0.88 | [4]; compound concentration: 50uM -0.338 | [4]; compound concentration: 200uM -0.647 | [5]; compound concentration: 50uM -0.512 | [5]; compound concentration: 200uM -0.481 | [6]; compound concentration: 50uM -0.569 | [7]; compound concentration: 50uM -0.558 | [8]; compound concentration: 50uM -0.0582 | [8]; compound concentration: 200uM -0.311 | [9]; compound concentration: 50uM -0.413 | [9]; compound concentration: 200uM -0.868 | [10]; compound concentration: 50uM 0.37 | [10]; compound concentration: 200uM -0.115
active: [6]; compound concentration: 200uM -1.27 | [7]; compound concentration: 200uM -1.03

USP9X (UniProt Q93008)
active: [2]; compound concentration: 200uM -1.59 | [5]; compound concentration: 200uM -1.31 | [6]; compound concentration: 200uM -1.96 | [9]; compound concentration: 200uM -1.13
inactive: [1]; compound concentration: 50uM -0.128 | [1]; compound concentration: 200uM -0.446 | [2]; compound concentration: 50uM -0.553 | [3]; compound concentration: 50uM -0.193 | [3]; compound concentration: 200uM -0.435 | [4]; compound concentration: 50uM -0.101 | [4]; compound concentration: 200uM -0.202 | [5]; compound concentration: 50uM -0.221 | [6]; compound concentration: 50uM -0.225 | [7]; compound concentration: 50uM 0.0933 | [7]; compound concentration: 200uM -0.622 | [8]; compound concentration: 50uM -0.15 | [8]; compound concentration: 200uM -0.284 | [9]; compound concentration: 50uM -0.229 | [10]; compound concentration: 50uM -0.00568 | [10]; compound concentration: 200uM -0.248
